The whole screen tested about 48,000 compounds, of which about 13,000 (27%) showed an effect of 50% or more. This is one part of the list.
These molecules were tested on Wolbachia pipientis (assay: Anti-Wolbachia Cell-Based Screen). Conditions: 5 µM.
Assay type: functional
Parameters: scale not given: in the data most compounds retested in dose-response had high values
For `CCOc1ccc(CN(C)C(=O)COc2ccc(C)nc2)cc1`, the “Percent Effect” value was -6.842%.
`CS(=O)(=O)N[C@@H]1CCN(Cc2cccs2)[C@H]1Cc1cccnc1` was tested, and the “Percent Effect” value was -19.82%.
For `Cn1cc(-c2c(C#N)c(N)nc3c2CCc2[nH]ccc2-3)cc1C#N`, the “Percent Effect” value was -2.103%.
`Cc1ccc(OCC(=O)N2C[C@@H]3CN(C)CCO[C@@H]3C2)cc1.O=C(O)C(F)(F)F` was tested, and the “Percent Effect” value was -15%.
In the case of `Cc1ccsc1[C@@H]1CCN(C(=O)CCc2n[nH]c(C)c2C)C[C@H]1O`, the “Percent Effect” value was 6.25%.
In the case of `COCC1COCCC12CCN(S(=O)(=O)c1ccccc1)CC2` (stereo not drawn), the “Percent Effect” value was 111.6%.
`CCOCC(=O)N1Cc2[nH]nc(COCC3CC3)c2C1.O=C(O)C(F)(F)F` was tested, and the “Percent Effect” value was -0.4061%.
`CCOc1ccc(C(=O)N2Cc3cnc(CC)nc3C2)o1` was tested, and the “Percent Effect” value was -12.82%.
`O=S1(=O)CCC(N(CCc2ccc3c(c2)CCO3)C2CC2)C1` (stereo not drawn) was tested, and the “Percent Effect” value was -1.378%.
With `O=C(CCc1ccc(-n2cnnn2)cc1)Nc1nncs1` the “Percent Effect” value was 117.3%.
For `Cc1ccc(NC2CCN(C(=O)CN(C)C3CC3)CC2)nn1`, the “Percent Effect” value was -0.8726%.
`O=C(O)C(F)(F)F.O=C(O)C(F)(F)F.c1coc(CN2CCCC3(COCCN(Cc4c[nH]nn4)C3)C2)c1` (stereo not drawn) was tested, and the “Percent Effect” value was -3.131%.
With `O=C(Cn1ccc(=O)[nH]c1=O)NCC1Cc2ccccc2O1` (stereo not drawn) the “Percent Effect” value was 0.2234%.
For `N#Cc1cccnc1N1CCC(Nc2ccccc2)C1` (stereo not drawn), the “Percent Effect” value was 96.82%.
`CCc1nc(C2CCCN(C(=O)c3ccc4[nH]nnc4c3)C2)no1` (stereo not drawn) was tested, and the “Percent Effect” value was 1.903%.
`COc1ccc(-c2nnc(C(C)N3CCOC(C)(C)C3)o2)cc1` (stereo not drawn) was tested, and the “Percent Effect” value was -4.024%.
For `CCN1CCN(C2CCN(CCOc3ccc(F)cc3)CC2)C1=O`, the “Percent Effect” value was 105.5%.
`CC(C)n1ccnc1CN1CCCN(C(=O)CC2C=CCC2)CC1` (stereo not drawn) was tested, and the “Percent Effect” value was 11%.
`Cc1ccc(-n2c(COCC(=O)O)nc3c(C)cccc32)nc1` was tested, and the “Percent Effect” value was -11.98%.
For `O=C(O)C(F)(F)F.O=C(O)C(F)(F)F.O=C(O)C(F)(F)F.c1cnc(NCc2noc3c2CN(CCN2CCCC2)CC3)nc1`, the “Percent Effect” value was -9.81%.
`O=C(NCc1ccccn1)NCC(O)c1ccccc1C(F)(F)F` (stereo not drawn) was tested, and the “Percent Effect” value was -3.765%.
For `Cn1cc(C(=O)N2C[C@H]3C[C@H](Oc4ccccc4)C[C@H]3C2)cn1`, the “Percent Effect” value was 96.44%.
With `CCNC(=O)N1CCCC(C(=O)c2cccc(OC(C)C)c2)C1` (stereo not drawn) the “Percent Effect” value was 17.22%.
`COc1cc(C(=O)O)ccc1OCC(=O)NC(C)c1ccc(F)cc1` (stereo not drawn) was tested, and the “Percent Effect” value was 2.572%.
For `CCc1ccc(CN(C)C(=O)c2ccc(CSc3nnc[nH]3)o2)nc1`, the “Percent Effect” value was -27.23%.
With `Cc1cnc(N2C[C@@H]3[C@@H](C2)OCC(=O)N3CC2CC2)nc1` the “Percent Effect” value was 5.534%.
`Cc1nccn1-c1ccc(=O)n(CCNC(=O)c2cccs2)n1` was tested, and the “Percent Effect” value was 125.6%.
With `CC(C)Oc1cccc(C(=O)C2CCCN(C(=O)c3cncs3)C2)c1` (stereo not drawn) the “Percent Effect” value was 11.61%.
For `COc1ccc(N2CCN(Cc3nc(CSC)no3)C(C)C2=O)cc1` (stereo not drawn), the “Percent Effect” value was 106.8%.
In the case of `NC(=O)CCC1CCCN(c2ccc3c(Cl)ccnc3c2F)C1` (stereo not drawn), the “Percent Effect” value was -4.467%.
With `OCc1csc(N2C[C@@H](CN3CCCCCC3)[C@@H](CO)C2)n1` the “Percent Effect” value was 103.7%.
For `Cc1cc(=O)c(C(=O)N2CCC(C(O)Cc3ccccc3)CC2)c(C)[nH]1` (stereo not drawn), the “Percent Effect” value was 97.46%.
With `OCCCNc1cccc(COC2CCCCC2)c1` the “Percent Effect” value was 117.5%.
`CC(NCc1ccc(OCC(N)=O)cc1)c1ccc(Cl)c(Cl)c1.Cl` (stereo not drawn) was tested, and the “Percent Effect” value was 11.22%.
For `O=c1[nH][nH]cc1-c1ccnc(NCCc2cccnc2)n1`, the “Percent Effect” value was 116.1%.
In the case of `CCCc1nc(C(C)(C)NC(=O)C2CC(=O)N(CC3CC3)C2)no1` (stereo not drawn), the “Percent Effect” value was -6.715%.
For `COc1ccccc1C1(CNc2ncc(S(N)(=O)=O)s2)CC1`, the “Percent Effect” value was -5.545%.
`COCCNC(=O)C1(CCCc2cccnc2)CCCN1C` (stereo not drawn) was tested, and the “Percent Effect” value was 112.4%.
In the case of `O=c1[nH]c(NC2CCCC2)nc2nccc(-c3ccco3)c12`, the “Percent Effect” value was 15.07%.
`Cl.Cn1nc(C2CCN(C(=O)Cc3ccsc3)CC2)c2cccnc21` was tested, and the “Percent Effect” value was 115.7%.
With `CN(C)C(=O)CN1CCCc2c(F)cc(Br)cc21` the “Percent Effect” value was 1.685%.
In the case of `Cc1ccc(C(=O)N2CCCn3nc(CCC(=O)O)cc3C2)cc1Cl`, the “Percent Effect” value was 11.92%.
`CC(=O)c1ccc(S(=O)(=O)N2CCCC2CN2CCCC2)cc1` (stereo not drawn) was tested, and the “Percent Effect” value was -61.12%.
In the case of `Cc1nn(C)cc1C(=O)N1CCCC(c2nccn2Cc2cscn2)C1` (stereo not drawn), the “Percent Effect” value was 27.14%.
For `N#Cc1cccc(NC2CC(=O)N(CCc3ccc(F)cc3)C2)n1` (stereo not drawn), the “Percent Effect” value was 1.885%.
For `NC(=O)c1cnc(NCC(=O)NCc2ccco2)c(Cl)c1`, the “Percent Effect” value was -1.038%.
With `c1cc(-c2nc(CN3CCn4c(nnc4C4CC4)C3)cs2)cs1` the “Percent Effect” value was -6.477%.
For `COc1ccc(C2=CCN(C(=O)C3CCS(=O)(=O)C3)CC2)cc1` (stereo not drawn), the “Percent Effect” value was 136.7%.
In the case of `OC[C@@H]1CCCN1c1nccc(-c2c[nH]nc2-c2ccncc2)n1`, the “Percent Effect” value was 132.9%.
For `CCc1nc2c(NCC3COc4c(cccc4OC)C3)ncnc2o1` (stereo not drawn), the “Percent Effect” value was -3.271%.
In the case of `O=C(CCNS(=O)(=O)c1cccnc1)N1CCOC(c2ccccc2)C1` (stereo not drawn), the “Percent Effect” value was -17.46%.
For `CCOc1ccccc1NC(C)C(=O)N(C)Cc1cccc(F)c1` (stereo not drawn), the “Percent Effect” value was 13.58%.
For `CCN(Cc1nc2c(cnn2C)c(=O)[nH]1)c1cccc(F)c1`, the “Percent Effect” value was 1.042%.
`Cn1c(SCC(O)COCc2ccccc2Cl)nnc1C1CC1` (stereo not drawn) was tested, and the “Percent Effect” value was -19.68%.
With `Cn1cc(CN2CCOC(CCNC(=O)c3ccsc3)C2)cn1` (stereo not drawn) the “Percent Effect” value was -1.141%.
In the case of `COc1cccc(N2CCN(C(=O)[C@H](O)C3CCCCC3)CC2=O)c1`, the “Percent Effect” value was -19.32%.
In the case of `COCC(=O)NC[C@]12COC[C@H]1CN(Cc1ccc3c(c1)OCO3)C2.O=C(O)C(F)(F)F`, the “Percent Effect” value was 110%.
In the case of `CCn1nc(C)cc1C(=O)NCc1cccnc1N(C)C`, the “Percent Effect” value was -6.394%.
`CN(CC(=O)NC1CCOCC1)C1CCCN(c2cccnn2)C1` (stereo not drawn) was tested, and the “Percent Effect” value was 137.1%.
For `Cc1nc2c(c(NCC(O)c3ccccc3Cl)n1)CCNCC2` (stereo not drawn), the “Percent Effect” value was -5.653%.
`Cn1ccnc1SCCNc1nccc(C(F)(F)F)n1` was tested, and the “Percent Effect” value was -12.11%.
In the case of `CC(C)(C#N)C(=O)Nc1nccn1Cc1ccc(Br)cc1`, the “Percent Effect” value was -2.576%.
With `N#CCSCCCN1CCN(C(=O)c2cccc(Cl)c2)CC1` the “Percent Effect” value was 87.64%.
In the case of `O=C(O)C1(Oc2cccc(F)c2)CCN(C2CCOCC2)CC1`, the “Percent Effect” value was 114%.
In the case of `CCCNC(=O)CNC(=O)CC1CCCc2cc(OC)ccc21` (stereo not drawn), the “Percent Effect” value was -20.04%.
`CN(C)Cc1cnc2n1CCN(C(=O)NCc1ccccc1)CC2.O=C(O)C(F)(F)F` was tested, and the “Percent Effect” value was -3.612%.
With `CCOc1ccc(CN2CCCC(c3cc4ncccc4[nH]3)C2)cc1` (stereo not drawn) the “Percent Effect” value was 111.1%.
With `COc1ccc(CNC2CCN(CCc3ccncc3)CC2)cc1O` the “Percent Effect” value was -10.08%.
In the case of `COc1cccc(COC(C)C(=O)NCc2nnc3n2CCC3)c1` (stereo not drawn), the “Percent Effect” value was 0.6682%.
`Cc1nc(C)n(CC2CN(c3nnc(C)c(C)c3C#N)CCO2)n1` (stereo not drawn) was tested, and the “Percent Effect” value was -9.439%.
`COc1ccc(OC)c(C(=O)Nc2cccnc2-n2cncn2)c1` was tested, and the “Percent Effect” value was 13.43%.
`CCc1nc(C)c(-c2nccn2CC2CC(=O)N(CC)C2)[nH]1` (stereo not drawn) was tested, and the “Percent Effect” value was -26.8%.
In the case of `CC(C)c1nc(C2CCCN2Cc2ccno2)no1` (stereo not drawn), the “Percent Effect” value was -3.719%.
`CNC(=O)C1CC2(CCN(C(=O)c3csnn3)CC2)c2ccccc21` (stereo not drawn) was tested, and the “Percent Effect” value was -5.077%.
`CN(C)C1CCCN(C(=O)NCCC(C)(C)C)C1` (stereo not drawn) was tested, and the “Percent Effect” value was -10.25%.
In the case of `Cc1oc(C(=O)O)cc1S(=O)(=O)Nc1cc(Br)ccc1F`, the “Percent Effect” value was 94.97%.
With `Cc1ccc(NC2CCN(C(=O)c3cscn3)CC2)nn1` the “Percent Effect” value was 107.8%.
With `Cc1ccoc1C(=O)N1CCO[C@H]2[C@H](OCc3ccncc3)CC[C@@H]21` the “Percent Effect” value was 96.45%.
`O=C(Nc1nncs1)NC1CCc2ccccc21` (stereo not drawn) was tested, and the “Percent Effect” value was -2.226%.
For `C=Cc1ccc(C(=O)NC2CCCc3nc(N(C)C)ncc32)cc1` (stereo not drawn), the “Percent Effect” value was 4.134%.
`COc1ccc2c3c1CN(C(C)=O)CC3=CC(C)(C)CO2` was tested, and the “Percent Effect” value was 80.53%.
For `Cn1nc(C2CCN(CC(=O)NC3CC3)CC2)n(-c2ccccc2)c1=O`, the “Percent Effect” value was 1.77%.
For `COCCn1cnnc1CN(C)c1nc(N)nc2c1CCCC2`, the “Percent Effect” value was 15.13%.
For `CCc1nnc2n1CCN(C(=O)COCCc1ccccc1)C2`, the “Percent Effect” value was -3.602%.
For `CCn1ncc2c1C(COC)CN(Cc1nccs1)C2` (stereo not drawn), the “Percent Effect” value was 93.87%.
In the case of `Cc1cc(C(N)=O)ccc1NC(=O)c1nc(N2CCCCC2)ncc1Cl`, the “Percent Effect” value was -13.62%.
For `O=C1CCC2(CCN(S(=O)(=O)c3ccccc3)CC2)N1CC1CC1`, the “Percent Effect” value was -5.701%.
For `COc1ccnc(N2CCN(C(=O)NCc3ccc(C)s3)CC2)n1`, the “Percent Effect” value was -6.706%.
With `O=C(CCc1ccccn1)N1CCc2cc(Cl)cc(Cl)c2C1` the “Percent Effect” value was -9.614%.
With `CC(C)(O)CCc1cccc(C(=O)NCc2nccs2)c1` the “Percent Effect” value was 1.829%.
With `CC(C)(C)CC(=O)N[C@@H]1CO[C@H](CNC(=O)c2ccncc2)[C@H]1O` the “Percent Effect” value was -7.962%.
With `O=C(Nc1cccc2c1CCCC2)C1CCCN1c1nccs1` (stereo not drawn) the “Percent Effect” value was 15.72%.
For `Cc1ncc(C(=O)N2CCC(N3CCc4ccccc4C3)CC2)c(O)n1`, the “Percent Effect” value was -7.9%.
For `CC(C)Oc1cccc(CN2CCC(C(C)N3CCOCC3)CC2)c1` (stereo not drawn), the “Percent Effect” value was 8.799%.
For `FC(F)(F)COCCN1CCc2cncnc2C1`, the “Percent Effect” value was -42.17%.
In the case of `Cc1cccc(C2CCCN(C(=O)CN3C(=O)CCNC3=O)C2)c1` (stereo not drawn), the “Percent Effect” value was 2.396%.
In the case of `COCCN(Cc1cnn(C)c1)c1nc(C)nc2sccc12`, the “Percent Effect” value was 10.56%.
For `O=C(C1COc2ccccc2C1)N(CCO)Cc1ccccc1` (stereo not drawn), the “Percent Effect” value was 3.539%.
In the case of `COc1ccc(Cl)cc1CS(=O)(=O)CC(=O)N(C)Cc1ccccc1F`, the “Percent Effect” value was -1.573%.
With `Cc1ccc(F)c2c1N(C(=O)c1ccc(S(C)(=O)=O)cc1)CCC2` the “Percent Effect” value was 11.45%.
For `Cc1nn(C)c(Cl)c1S(=O)(=O)N(CC(N)=O)CC(C)C`, the “Percent Effect” value was -2.815%.
In the case of `COCCCN1CC2(CCCN(c3ncnc4[nH]cnc34)C2)CCC1=O` (stereo not drawn), the “Percent Effect” value was -3.857%.
With `COCC1COCCC12CCN(S(=O)(=O)c1cccnc1)CC2.O=C(O)C(F)(F)F` (stereo not drawn) the “Percent Effect” value was 117.9%.
For `O=c1ccn(Cc2nc(-c3ccccc3F)cs2)c(=O)[nH]1`, the “Percent Effect” value was -9.097%.
For `CCOc1ccnc(N2CCN(C(=O)c3cn[nH]c3CC)CC2)n1`, the “Percent Effect” value was -0.2597%.
With `c1ccc2c3c([nH]c2c1)C(c1nn[nH]n1)CCC3` (stereo not drawn) the “Percent Effect” value was 118.9%.
With `O=C(CCN1CCCO1)N1CC[C@@H](c2ccc3ccccc3c2)[C@H](O)C1` the “Percent Effect” value was 7.888%.
In the case of `Cc1nc(CC(=O)N2CCc3nc(-c4cnccn4)nc(O)c3C2)cs1`, the “Percent Effect” value was 88.77%.

From ChEMBL document CHEMBL3988442, “University of Dundee, Small-Polar-MMV Screening Library” (2021)
